The values that follow come from the supplement of paper PMC11402862.

The assay relates to PPARgamma LBD (GAL4 fusion). Put plainly: luciferase reporter transactivation, fold of solvent control; higher = stronger receptor activation. As to conditions: HEK293T, exposure time: 24 h. On the procedure:
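HEK293T cells were transiently transfected with a GAL4-DBD fused to the ligand-binding domain of a human nuclear receptor (PPARα, PPARγ, PPARδ, FXR, LXRα, PXR, RARα or CAR), the GAL4-(UAS)5-TK firefly luciferase reporter and a Renilla luciferase normalisation plasmid. Cells were exposed to compound for 24 h in 0.5% DMSO. Firefly/Renilla luciferase was expressed as fold of the solvent control (=1). Values are the mean of 2-3 biological replicates; receptor agonists were used as positive controls.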
In general terms: In a reporter assay the amount or activity of a reporter protein is the signal.

In the case of `O=S(=O)(O)CCC(F)(F)C(F)(F)C(F)(F)C(F)(F)C(F)(F)C(F)(F)C(F)(F)C(F)(F)F` [8:2 fluorotelomer sulfonic acid], the luciferase reporter transactivation runs as follows: (concentration: 1 µM) 0.851; (concentration: 5 µM) 0.861; (concentration: 10 µM) 0.922; (concentration: 25 µM) 0.905; (concentration: 50 µM) 1.04; (concentration: 100 µM) 1.31. The luciferase reporter transactivation (concentration: 250 µM) was 1.04 and the luciferase reporter transactivation (concentration: 500 µM) was 0.846.
For `O=C(O)C(F)(F)C(F)(F)C(F)(F)C(F)(F)F` [perfluoropentanoic acid], the luciferase reporter transactivation runs as follows: (concentration: 1 µM) 1.01; (concentration: 5 µM) 1.01; (concentration: 10 µM) 0.918; (concentration: 25 µM) 0.953; (concentration: 50 µM) 0.925; (concentration: 100 µM) 0.858. Also, the luciferase reporter transactivation was 0.947 (concentration: 250 µM) and 1.11 (concentration: 500 µM).
In the case of `OCCC(F)(F)C(F)(F)C(F)(F)C(F)(F)C(F)(F)C(F)(F)F` [6:2 fluorotelomer alcohol], the luciferase reporter transactivation is, setting by setting: (concentration: 1 µM) 1.1; (concentration: 5 µM) 1; (concentration: 10 µM) 0.973; (concentration: 25 µM) 1.1; (concentration: 50 µM) 1.09; (concentration: 100 µM) 0.563. Besides, the luciferase reporter transactivation runs as follows: (concentration: 250 µM) 1.25; (concentration: 500 µM) 1.1.
On to `O=S(=O)(O)CCC(F)(F)C(F)(F)C(F)(F)C(F)(F)C(F)(F)C(F)(F)F` [6:2 fluorotelomer sulfonic acid], for which the luciferase reporter transactivation (concentration: 1 µM) was found to be 1.45; the luciferase reporter transactivation (concentration: 5 µM) is 1.66; the luciferase reporter transactivation (concentration: 10 µM) was 1.6; the luciferase reporter transactivation (concentration: 25 µM) worked out at 1.57; the luciferase reporter transactivation (concentration: 50 µM) amounted to 1.9; the luciferase reporter transactivation (concentration: 100 µM) came out at 2.81.
Under “concentration: 10 µM”, `Cc1c(C)c2c(c(C)c1O)CCC(C)(COc1ccc(CC3SC(=O)NC3=O)cc1)O2` (stereo unspecified) [troglitazone] returned a luciferase reporter transactivation of 27.7.
